Results: ChEMBL document CHEMBL1961873, “Compounds: GSK PKIS; Assays: Nanosyn kinase panel” (2012)

Assays:
[1] = biological target: T1, Serine/threonine-protein kinase D2 (Homo sapiens) (UniProt Q9BZL6); details: at 1 µM;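 further: mean value of PRKD2 inhibition, from the GSK PKIS screening panel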
T1 sequence (whole entry): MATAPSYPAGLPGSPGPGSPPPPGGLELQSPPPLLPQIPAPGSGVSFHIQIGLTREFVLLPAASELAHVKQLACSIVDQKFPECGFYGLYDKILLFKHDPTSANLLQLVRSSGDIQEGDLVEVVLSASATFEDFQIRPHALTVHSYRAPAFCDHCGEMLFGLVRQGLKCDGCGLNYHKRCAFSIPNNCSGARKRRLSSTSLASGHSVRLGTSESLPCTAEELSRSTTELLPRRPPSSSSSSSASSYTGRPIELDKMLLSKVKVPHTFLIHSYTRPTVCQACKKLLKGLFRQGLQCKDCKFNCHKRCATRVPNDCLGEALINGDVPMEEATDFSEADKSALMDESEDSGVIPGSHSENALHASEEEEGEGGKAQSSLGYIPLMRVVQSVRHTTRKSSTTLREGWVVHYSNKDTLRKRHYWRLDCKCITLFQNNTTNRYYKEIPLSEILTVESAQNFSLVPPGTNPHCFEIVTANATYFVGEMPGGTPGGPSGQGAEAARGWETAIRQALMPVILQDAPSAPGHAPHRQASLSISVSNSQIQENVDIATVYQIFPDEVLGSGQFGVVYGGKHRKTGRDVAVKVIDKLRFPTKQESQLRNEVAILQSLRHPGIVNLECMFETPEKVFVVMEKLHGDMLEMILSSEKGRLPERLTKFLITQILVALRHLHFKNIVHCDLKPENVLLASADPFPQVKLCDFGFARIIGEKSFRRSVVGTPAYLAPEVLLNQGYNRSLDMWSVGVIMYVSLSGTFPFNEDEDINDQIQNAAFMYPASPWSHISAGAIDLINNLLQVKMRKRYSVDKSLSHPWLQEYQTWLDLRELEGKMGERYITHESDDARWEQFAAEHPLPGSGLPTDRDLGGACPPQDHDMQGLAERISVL

[2] = biological target: T2, Serine/threonine-protein kinase D3 (Homo sapiens) (UniProt O94806); details: at 0.1 µM
T2 sequence (whole entry): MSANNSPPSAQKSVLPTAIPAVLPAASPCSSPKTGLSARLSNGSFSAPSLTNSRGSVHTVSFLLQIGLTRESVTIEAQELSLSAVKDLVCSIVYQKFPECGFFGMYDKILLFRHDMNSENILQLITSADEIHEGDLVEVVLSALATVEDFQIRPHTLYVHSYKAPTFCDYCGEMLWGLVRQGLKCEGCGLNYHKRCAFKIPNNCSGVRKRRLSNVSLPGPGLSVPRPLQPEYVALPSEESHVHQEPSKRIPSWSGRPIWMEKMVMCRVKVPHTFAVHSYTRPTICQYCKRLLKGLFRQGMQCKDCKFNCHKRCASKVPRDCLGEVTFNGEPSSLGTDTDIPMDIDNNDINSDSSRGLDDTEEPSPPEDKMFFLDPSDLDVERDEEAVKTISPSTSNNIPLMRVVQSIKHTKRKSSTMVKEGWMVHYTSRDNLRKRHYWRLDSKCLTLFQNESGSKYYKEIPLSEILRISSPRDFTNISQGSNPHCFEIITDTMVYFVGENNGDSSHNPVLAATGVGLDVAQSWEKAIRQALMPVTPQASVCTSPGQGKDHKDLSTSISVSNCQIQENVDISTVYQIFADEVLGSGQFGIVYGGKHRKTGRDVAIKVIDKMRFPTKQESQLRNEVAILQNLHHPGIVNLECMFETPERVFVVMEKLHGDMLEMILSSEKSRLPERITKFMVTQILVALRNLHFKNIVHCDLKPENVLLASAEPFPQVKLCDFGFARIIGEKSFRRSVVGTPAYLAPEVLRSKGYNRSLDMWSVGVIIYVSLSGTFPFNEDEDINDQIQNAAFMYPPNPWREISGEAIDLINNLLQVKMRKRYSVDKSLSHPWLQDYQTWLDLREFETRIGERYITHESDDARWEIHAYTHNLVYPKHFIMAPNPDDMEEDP

[3] = biological target: T2, Serine/threonine-protein kinase D3 (Homo sapiens); details: at 1 µM
[4] = biological target: T3, cGMP-dependent protein kinase 1 (Homo sapiens) (UniProt Q13976); details: at 0.1 µM
T3 sequence (whole entry): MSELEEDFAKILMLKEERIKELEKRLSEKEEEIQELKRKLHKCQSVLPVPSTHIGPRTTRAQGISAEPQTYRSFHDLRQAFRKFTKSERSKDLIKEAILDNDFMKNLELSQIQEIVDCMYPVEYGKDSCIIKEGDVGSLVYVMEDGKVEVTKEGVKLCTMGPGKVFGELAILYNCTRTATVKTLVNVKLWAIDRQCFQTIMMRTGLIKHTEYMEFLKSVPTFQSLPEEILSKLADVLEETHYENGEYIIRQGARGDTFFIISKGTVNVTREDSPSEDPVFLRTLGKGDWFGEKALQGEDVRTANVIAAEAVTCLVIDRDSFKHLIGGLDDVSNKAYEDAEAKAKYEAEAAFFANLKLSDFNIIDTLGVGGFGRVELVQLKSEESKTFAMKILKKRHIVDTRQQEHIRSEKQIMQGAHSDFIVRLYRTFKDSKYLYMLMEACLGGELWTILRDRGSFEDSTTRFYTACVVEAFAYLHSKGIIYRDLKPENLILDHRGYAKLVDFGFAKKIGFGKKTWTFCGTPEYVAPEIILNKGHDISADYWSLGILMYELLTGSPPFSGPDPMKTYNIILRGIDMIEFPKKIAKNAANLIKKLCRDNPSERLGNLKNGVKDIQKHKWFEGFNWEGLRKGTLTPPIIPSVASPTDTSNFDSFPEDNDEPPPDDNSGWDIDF

[5] = biological target: T3, cGMP-dependent protein kinase 1 (Homo sapiens); details: at 1 µM
[6] = biological target: T4, cGMP-dependent protein kinase 2 (Homo sapiens) (UniProt Q13237); details: at 0.1 µM
T4 sequence (whole entry): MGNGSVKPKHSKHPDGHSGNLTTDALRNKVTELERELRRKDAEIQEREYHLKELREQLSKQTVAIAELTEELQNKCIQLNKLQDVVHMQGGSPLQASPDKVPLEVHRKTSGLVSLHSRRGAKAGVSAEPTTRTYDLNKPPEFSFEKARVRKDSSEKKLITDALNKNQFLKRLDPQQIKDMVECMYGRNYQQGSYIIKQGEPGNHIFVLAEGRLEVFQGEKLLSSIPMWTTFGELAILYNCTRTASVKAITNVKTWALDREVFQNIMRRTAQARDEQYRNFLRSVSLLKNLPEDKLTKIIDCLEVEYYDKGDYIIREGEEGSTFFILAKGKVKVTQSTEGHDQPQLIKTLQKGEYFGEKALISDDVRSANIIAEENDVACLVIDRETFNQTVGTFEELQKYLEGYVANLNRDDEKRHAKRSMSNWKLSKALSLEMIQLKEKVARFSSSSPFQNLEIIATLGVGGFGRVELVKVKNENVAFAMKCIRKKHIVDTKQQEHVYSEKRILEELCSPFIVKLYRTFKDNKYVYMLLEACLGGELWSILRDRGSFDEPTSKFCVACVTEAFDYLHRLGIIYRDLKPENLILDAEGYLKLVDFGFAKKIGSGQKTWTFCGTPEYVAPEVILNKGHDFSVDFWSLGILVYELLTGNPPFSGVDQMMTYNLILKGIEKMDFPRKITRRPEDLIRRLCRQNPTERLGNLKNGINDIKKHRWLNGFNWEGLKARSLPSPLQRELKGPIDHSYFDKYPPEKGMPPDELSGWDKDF

[7] = biological target: T4, cGMP-dependent protein kinase 2 (Homo sapiens); details: at 1 µM
[8] = biological target: T5, cAMP-dependent protein kinase catalytic subunit PRKX (Homo sapiens) (UniProt P51817); details: at 0.1 µM
T5 sequence (whole entry): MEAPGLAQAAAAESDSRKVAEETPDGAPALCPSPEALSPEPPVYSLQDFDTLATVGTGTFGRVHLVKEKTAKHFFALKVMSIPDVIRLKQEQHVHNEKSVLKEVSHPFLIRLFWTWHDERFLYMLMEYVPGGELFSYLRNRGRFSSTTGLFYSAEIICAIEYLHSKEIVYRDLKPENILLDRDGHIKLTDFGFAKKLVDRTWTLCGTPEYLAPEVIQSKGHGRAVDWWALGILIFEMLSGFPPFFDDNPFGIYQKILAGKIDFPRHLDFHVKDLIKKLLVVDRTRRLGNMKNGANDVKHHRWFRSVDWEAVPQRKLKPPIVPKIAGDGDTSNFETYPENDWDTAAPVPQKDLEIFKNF

[9] = biological target: T5, cAMP-dependent protein kinase catalytic subunit PRKX (Homo sapiens); details: at 1 µM
[10] = biological target: Rho-associated protein kinase 1 (Homo sapiens) (UniProt Q13464); details: at 0.1 µM
[11] = biological target: Rho-associated protein kinase 1 (Homo sapiens) (UniProt Q13464); details: at 1 µM
[12] = biological target: Rho-associated protein kinase 2 (Homo sapiens) (UniProt O75116); details: at 0.1 µM
Rho-associated protein kinase 2 (Homo sapiens), sequence (O75116 whole entry, looked up): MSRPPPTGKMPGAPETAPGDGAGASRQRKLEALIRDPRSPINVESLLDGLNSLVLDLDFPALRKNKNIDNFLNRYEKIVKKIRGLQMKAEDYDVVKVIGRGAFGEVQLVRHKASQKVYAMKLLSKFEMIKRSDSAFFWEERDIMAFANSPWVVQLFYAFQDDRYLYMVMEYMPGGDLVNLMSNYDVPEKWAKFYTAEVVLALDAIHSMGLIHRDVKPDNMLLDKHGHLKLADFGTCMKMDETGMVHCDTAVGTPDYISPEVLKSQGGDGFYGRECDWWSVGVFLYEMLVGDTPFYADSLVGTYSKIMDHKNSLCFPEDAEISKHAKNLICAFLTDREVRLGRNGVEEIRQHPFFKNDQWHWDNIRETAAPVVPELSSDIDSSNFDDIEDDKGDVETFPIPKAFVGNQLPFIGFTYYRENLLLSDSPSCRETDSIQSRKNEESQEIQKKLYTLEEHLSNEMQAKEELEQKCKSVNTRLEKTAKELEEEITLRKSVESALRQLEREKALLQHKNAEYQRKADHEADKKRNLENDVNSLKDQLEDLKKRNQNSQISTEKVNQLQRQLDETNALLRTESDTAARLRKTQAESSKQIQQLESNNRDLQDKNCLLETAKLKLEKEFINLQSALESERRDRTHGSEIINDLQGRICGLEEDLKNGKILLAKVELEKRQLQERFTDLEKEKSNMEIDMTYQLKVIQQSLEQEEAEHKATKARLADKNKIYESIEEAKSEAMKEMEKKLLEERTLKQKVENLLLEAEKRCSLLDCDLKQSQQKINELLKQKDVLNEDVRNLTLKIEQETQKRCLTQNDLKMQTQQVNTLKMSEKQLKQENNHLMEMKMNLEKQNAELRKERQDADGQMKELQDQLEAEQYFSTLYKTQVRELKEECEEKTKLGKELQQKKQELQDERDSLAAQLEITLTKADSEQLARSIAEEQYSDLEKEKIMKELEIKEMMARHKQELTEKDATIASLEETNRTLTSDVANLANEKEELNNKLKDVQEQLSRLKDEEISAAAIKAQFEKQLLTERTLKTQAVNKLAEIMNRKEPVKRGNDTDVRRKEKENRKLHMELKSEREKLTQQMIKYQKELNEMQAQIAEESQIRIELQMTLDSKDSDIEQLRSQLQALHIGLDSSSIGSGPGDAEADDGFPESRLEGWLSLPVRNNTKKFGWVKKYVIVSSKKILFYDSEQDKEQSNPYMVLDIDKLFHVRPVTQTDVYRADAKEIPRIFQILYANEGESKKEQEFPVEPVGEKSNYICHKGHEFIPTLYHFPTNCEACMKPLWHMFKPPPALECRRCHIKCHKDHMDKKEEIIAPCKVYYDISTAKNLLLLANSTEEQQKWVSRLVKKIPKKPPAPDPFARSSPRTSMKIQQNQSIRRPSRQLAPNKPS

[13] = biological target: Rho-associated protein kinase 2 (Homo sapiens) (UniProt O75116); details: at 1 µM
[14] = biological target: Ribosomal protein S6 kinase alpha-1 (Homo sapiens) (UniProt Q15418); details: at 0.1 µM
Ribosomal protein S6 kinase alpha-1 (Homo sapiens), sequence (Q15418 whole entry): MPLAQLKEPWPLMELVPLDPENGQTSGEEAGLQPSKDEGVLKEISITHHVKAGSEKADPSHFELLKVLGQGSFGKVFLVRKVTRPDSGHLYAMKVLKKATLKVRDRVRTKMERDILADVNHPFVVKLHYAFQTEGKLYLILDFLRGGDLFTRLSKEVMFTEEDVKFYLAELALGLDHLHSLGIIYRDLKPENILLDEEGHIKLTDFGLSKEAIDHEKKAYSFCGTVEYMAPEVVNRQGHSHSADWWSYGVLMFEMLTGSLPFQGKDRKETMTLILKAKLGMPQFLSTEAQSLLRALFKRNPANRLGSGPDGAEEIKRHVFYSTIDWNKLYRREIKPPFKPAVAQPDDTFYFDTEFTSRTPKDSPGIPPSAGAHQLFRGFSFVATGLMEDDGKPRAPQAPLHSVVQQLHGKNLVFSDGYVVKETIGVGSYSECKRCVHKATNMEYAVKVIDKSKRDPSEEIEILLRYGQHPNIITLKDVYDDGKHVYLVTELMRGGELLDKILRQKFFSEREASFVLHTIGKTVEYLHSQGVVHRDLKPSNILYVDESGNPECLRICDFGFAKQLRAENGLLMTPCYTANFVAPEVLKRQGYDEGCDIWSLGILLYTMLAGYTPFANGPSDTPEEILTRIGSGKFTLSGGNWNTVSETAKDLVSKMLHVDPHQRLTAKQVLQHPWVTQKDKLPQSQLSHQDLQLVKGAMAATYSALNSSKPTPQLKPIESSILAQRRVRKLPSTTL

[15] = biological target: Ribosomal protein S6 kinase alpha-1 (Homo sapiens) (UniProt Q15418); details: at 1 µM
[16] = biological target: Ribosomal protein S6 kinase alpha-3 (Homo sapiens) (UniProt P51812); details: at 0.1 µM
Ribosomal protein S6 kinase alpha-3 (Homo sapiens), sequence (P51812 whole entry): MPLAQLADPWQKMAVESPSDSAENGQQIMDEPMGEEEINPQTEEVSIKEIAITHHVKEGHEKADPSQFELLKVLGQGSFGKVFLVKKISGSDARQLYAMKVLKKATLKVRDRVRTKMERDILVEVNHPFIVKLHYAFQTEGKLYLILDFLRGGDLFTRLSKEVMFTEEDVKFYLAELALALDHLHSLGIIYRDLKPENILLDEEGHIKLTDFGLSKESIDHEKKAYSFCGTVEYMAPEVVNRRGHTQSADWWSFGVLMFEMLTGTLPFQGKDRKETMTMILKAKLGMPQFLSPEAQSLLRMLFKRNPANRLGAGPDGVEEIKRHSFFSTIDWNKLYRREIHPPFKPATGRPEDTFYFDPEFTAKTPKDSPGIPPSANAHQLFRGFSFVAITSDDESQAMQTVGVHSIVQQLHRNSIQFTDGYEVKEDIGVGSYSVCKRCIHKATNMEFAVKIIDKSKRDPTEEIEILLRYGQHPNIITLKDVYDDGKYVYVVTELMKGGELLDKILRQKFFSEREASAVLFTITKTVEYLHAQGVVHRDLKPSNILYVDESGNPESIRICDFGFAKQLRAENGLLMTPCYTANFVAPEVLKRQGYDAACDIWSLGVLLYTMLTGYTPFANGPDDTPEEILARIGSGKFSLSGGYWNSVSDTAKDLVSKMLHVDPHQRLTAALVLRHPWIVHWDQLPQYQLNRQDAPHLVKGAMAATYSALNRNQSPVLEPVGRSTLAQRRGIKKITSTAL

[17] = biological target: Ribosomal protein S6 kinase alpha-3 (Homo sapiens) (UniProt P51812); details: at 1 µM
[18] = biological target: Ribosomal protein S6 kinase alpha-2 (Homo sapiens) (UniProt Q15349); details: at 0.1 µM
Ribosomal protein S6 kinase alpha-2 (Homo sapiens), sequence (Q15349 whole entry): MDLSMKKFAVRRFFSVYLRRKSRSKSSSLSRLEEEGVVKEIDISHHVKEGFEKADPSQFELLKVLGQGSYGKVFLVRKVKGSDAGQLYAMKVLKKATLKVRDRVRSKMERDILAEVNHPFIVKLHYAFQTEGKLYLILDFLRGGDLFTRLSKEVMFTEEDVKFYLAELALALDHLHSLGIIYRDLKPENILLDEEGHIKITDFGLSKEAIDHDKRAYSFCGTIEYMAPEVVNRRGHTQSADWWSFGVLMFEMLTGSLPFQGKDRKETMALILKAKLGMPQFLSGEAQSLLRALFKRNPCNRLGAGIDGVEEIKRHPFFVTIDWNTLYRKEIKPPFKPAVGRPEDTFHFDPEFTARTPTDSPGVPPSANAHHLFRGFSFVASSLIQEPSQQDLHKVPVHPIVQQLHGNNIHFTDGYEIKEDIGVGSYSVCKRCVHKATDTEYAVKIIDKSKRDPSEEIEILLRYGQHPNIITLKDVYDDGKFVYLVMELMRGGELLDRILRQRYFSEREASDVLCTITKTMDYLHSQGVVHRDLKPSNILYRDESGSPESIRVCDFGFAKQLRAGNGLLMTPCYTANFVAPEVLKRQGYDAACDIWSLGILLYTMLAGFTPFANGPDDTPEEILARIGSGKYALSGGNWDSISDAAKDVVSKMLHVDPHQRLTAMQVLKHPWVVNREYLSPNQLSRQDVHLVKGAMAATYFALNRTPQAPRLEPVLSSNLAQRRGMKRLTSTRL

[19] = biological target: Ribosomal protein S6 kinase alpha-2 (Homo sapiens) (UniProt Q15349); details: at 1 µM
[20] = biological target: Ribosomal protein S6 kinase alpha-6 (Homo sapiens) (UniProt Q9UK32); details: at 0.1 µM;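 further: reported value is the mean inhibition of RSK4, from the GSK PKIS kinase inhibitor screen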
Ribosomal protein S6 kinase alpha-6 (Homo sapiens), sequence (Q9UK32 whole entry): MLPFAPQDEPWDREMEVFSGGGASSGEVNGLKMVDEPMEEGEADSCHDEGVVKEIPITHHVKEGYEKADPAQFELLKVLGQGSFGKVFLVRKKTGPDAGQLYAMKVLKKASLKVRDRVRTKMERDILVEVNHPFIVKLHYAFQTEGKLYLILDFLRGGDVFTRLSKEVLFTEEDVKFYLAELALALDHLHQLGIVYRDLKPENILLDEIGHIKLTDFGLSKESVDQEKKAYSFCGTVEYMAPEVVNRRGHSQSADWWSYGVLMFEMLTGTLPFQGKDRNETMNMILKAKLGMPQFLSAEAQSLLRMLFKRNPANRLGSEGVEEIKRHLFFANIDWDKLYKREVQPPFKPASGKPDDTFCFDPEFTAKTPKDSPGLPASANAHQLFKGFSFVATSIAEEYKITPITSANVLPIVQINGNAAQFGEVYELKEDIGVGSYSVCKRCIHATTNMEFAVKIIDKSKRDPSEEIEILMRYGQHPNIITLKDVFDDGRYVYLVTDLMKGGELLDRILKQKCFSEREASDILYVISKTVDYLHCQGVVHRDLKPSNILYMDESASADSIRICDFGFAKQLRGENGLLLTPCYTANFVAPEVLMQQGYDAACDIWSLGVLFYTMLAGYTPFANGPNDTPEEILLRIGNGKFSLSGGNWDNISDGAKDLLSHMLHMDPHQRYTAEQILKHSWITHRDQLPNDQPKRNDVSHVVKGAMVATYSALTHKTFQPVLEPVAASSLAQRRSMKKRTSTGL

Structure (SMILES) | inhibition [1] | inhibition [2] | inhibition [3] | inhibition [4] | inhibition [5] | inhibition [6] | inhibition [7] | inhibition [8] | inhibition [9] | inhibition [10] | inhibition [11] | inhibition [12] | inhibition [13] | inhibition [14] | inhibition [15] | inhibition [16] | inhibition [17] | inhibition [18] | inhibition [19] | inhibition [20]
CCn1c(-c2nonc2N)nc2c(C#CCN)ncc(OCCCN)c21 | 0.48% | -2.29% | -1.06% | 8.62% | 38% | 37.1% | 74.6% | 4.23% | 18.9% | 7.73% | 48.7% | 10.6% | 53.7% | 20.1% | 68.3% | 24.4% | 72.9% | 7.65% | 48.5% | 1.06%
CCn1c(-c2nonc2N)nc2c(C#CC(C)(C)O)nc(O[C@@H](CN)c3ccccc3)cc21 | 66.3% | 10.9% | 64.3% | 68.7% | 81.1% | 67.9% | 84.4% | 82.3% | 88.2% | 9.16% | 51.7% | 11.5% | 59.4% | 19.1% | 71.6% | 18% | 69.5% | 15.4% | 69.9% | 4.01%
NS(=O)(=O)c1ccc(-c2ccc3c(NC(=O)C4CC4)n[nH]c3c2)cc1 | 0.5% | 1.37% | 0.5% | 0.62% | 1.57% | 1.04% | 3.29% | 1.26% | -1.16% | 1.11% | 2.34% | 0.8% | 1.01% | 1.47% | 0.59% | 0.4% | 1.28% | 0.45% | 2.46% | 1.52%
COc1cc(C=NNc2ncnc3c2cnn3Cc2ccccc2)ccc1O | 1% | -4.03% | -1.04% | 0.15% | 3.36% | 0.26% | 4.01% | 0.31% | 5.24% | 1.47% | 5.87% | -0.21% | 1.36% | 1.68% | 3.82% | 1.86% | 3.94% | -0.6% | 1.82% | -1.29%
NC(=O)c1sc(-n2cnc3cc(C(F)(F)F)ccc32)cc1OCc1ccccc1Br | 2.17% | 1.16% | 1.32% | 0.44% | -0.88% | 0.81% | 1.01% | 0.67% | 1.17% | 0.41% | 0.79% | 0.92% | 1.05% | 1.6% | 2.97% | 3.26% | 3.31% | 2.33% | 1.83% | 1.36%
CCn1c(-c2nonc2N)nc2c(C#CC(C)(C)O)ncc(OCC3CCNCC3)c21 | 3.59% | 0.21% | 4.23% | 9.8% | 48.9% | 35.4% | 70.1% | 45.6% | 75.7% | 1.94% | 13.7% | 6.21% | 27.5% | 4.34% | 19.9% | 4.16% | 19% | 2.47% | 7.78% | 2.29%
CCn1c(-c2nonc2N)nc2c(C#CC(C)(C)O)ncc(OC[C@@H]3CCCN3)c21 | 12.6% | 2.38% | 15.9% | 49.9% | 76.4% | 65.7% | 76.5% | 77% | 85.4% | 1.1% | 12.4% | -0.51% | 10% | -0.68% | 23.3% | 3.35% | 24.9% | 2.02% | 13.3% | -0.15%
